Measurements taken from ChEMBL document CHEMBL4513216, “Probing the Open Global Health Chemical Diversity Library for Multistage-Active Starting Points for Next-Generation Antimalarials” (ACS Infect Dis, 2020).
Among all 68,000 compounds or so, about 2,700 (4%) showed an effect of 50% or more. Many of the other results were omitted from the sample, so strong results are more common in it than they were.

These molecules were tested on Plasmodium berghei (assay: Screen against P. berghei liver stage (PbLuc), transformed with Luciferase, at 2uM). Settings: tested at 2 uM.
Type: functional, HepG2

Compound | INHIBITION [%]
CNC(=O)c1cc2c(nc1NC(C)C)CCNCC2 | -9.98
O=C1N(c2cccnc2)CCC12CCCN(Cc1ccoc1)C2 (configuration not stated) | 16.39
Cc1noc(C)c1-c1cncc(CC2CCN(C(=O)c3cc[nH]n3)C2)n1 (configuration not stated) | 61.16
O=C(c1cc(CC2(NC3CCCCC3)COC2)no1)N1CCCCC1 | 10.08
CC1CCN(Cc2c(C(C)C)[nH]c3ncccc23)CC1 | -9.61
CCC1(c2ccc(NS(=O)(=O)N(C)C)cc2)CCC(=O)NC1=O (configuration not stated) | -11.81
c1csc(N2CCN(c3ncnc4sccc34)CC2)n1 | 16.93
Nc1nc2cn(C3CCCC3)c(=O)c-2c[nH]1 | -33.11
Cc1nnc2n1CCN(Cc1csc(-c3cnn(C)c3)n1)C2 | 57.34
CC(C)OCc1cccc(CNc2cnn(C)c(=O)c2Cl)c1 | 4.18
COc1cc(CNC(=O)Nc2nnc(C3CC3)s2)ccc1O | 53.61
CNC(=O)C1=NOC2(CCN(Cc3nccs3)C2)C1 (configuration not stated) | 5.9
CCn1ccnc1CNCC1CCCN1c1cccnn1 (configuration not stated) | 39.92
CCCC(=O)N1CCC2(CC1)CC(NC(C)=O)c1ccccc1O2 (configuration not stated) | -25.44
COCCC(=O)N1C[C@@H](c2ccccc2F)[C@@]2(CCCC(=O)N2)C1 | -6.19
Cc1nc(C2CCCNC2)cc(N2CCc3nc(N)sc3C2)n1 (configuration not stated) | 17.41
Cn1nccc1C(=O)Nc1cc(C(F)(F)F)c[nH]c1=O | -27.71
CC(C)N(C)Cc1cc(=O)n2c(n1)CN(C(=O)c1cnccn1)CCC2 | -14.64
Cc1cccc(N2CCN(CCNC(=O)C(C)n3cncn3)CC2)c1 (configuration not stated) | 12.88
CN(C)c1cc2c(nn1)CCN(C(=O)c1cc3c(s1)CCCC3)C2 | 28.39
Cn1c(C2CCCN2C(=O)c2cn(CCN)nn2)nc2ccccc21 (configuration not stated) | -6.44
Cc1cccc(CN2CC[C@H]3[C@H]2CCN3C(=O)c2cnn(C)c2)n1 | 51.4
CN(C)C(=O)C1CCC2(CCN(Cc3ccc4ccccc4n3)CC2)O1 (configuration not stated) | 23.26
COC(=O)[C@H]1CN(C(=O)NC(C)C)CCN1C(=O)C1CCCCC1 | 16.67
Cc1cccc(CN2CCOC3(CCCN(CC(=O)N(C)C)C3)C2)n1 (configuration not stated) | -25.4
CCOc1ccccc1OC1CCN(C(=O)c2cnsn2)CC1 | 14.06

Compound | INHIBITION [%]
Cc1nnc2n1CCN(C(=O)C(C)Oc1ccc(C#N)cc1)C2 (configuration not stated) | 35.56
Cc1oncc1C(=O)N1CCc2ncnc(-c3cnn(C)c3)c2CC1 | 33.74
CNc1cc(C)nc(C2COCCN2CCc2ccccc2)n1 (configuration not stated) | -3.96
Cc1cc(CN(C)C2CCCN(Cc3noc(C)n3)C2)on1 (configuration not stated) | -2.71
c1cnc2c(c1)nc1n2[C@@H](CNCc2nccs2)COC1 | -111.95
Cc1ccc(C(=O)NCCCNS(C)(=O)=O)cc1-n1cccc1 | 54.49
CN1CCN(c2cccc(Cl)c2CNCCS(C)(=O)=O)CC1 | 4.42
CC(=O)c1c(C)nn(S(=O)(=O)c2ccc(C)cc2)c1C | 39.45
Cc1nc(CN2C[C@@H]3CN(C(=O)c4cccn4C)C[C@@H]3C2=O)cs1 | -32.67
c1ccc(CN2CCC(CNc3ncnc4c3CCNCC4)CC2)cc1 | 70.58
CCS(=O)(=O)N1C[C@@H](c2nnc(C)o2)C[C@H]2OCC[C@H]21 | 11.87
Cc1noc(C(C)C)c1C(=O)NCCN1CCOCC1 | 32.63
CC(NC(=O)COc1ccccc1I)C1CC1 (configuration not stated) | -3.87
Cc1n[nH]c(C2CN(CC(=O)NCCc3ccc(F)cc3)CCO2)n1 (configuration not stated) | 5.47
COc1cccc(N2CCC(N3C[C@@H](NC(C)=O)[C@H](C(C)C)C3)CC2)c1 | 52.98
COc1ccccc1C1=NOC(CC2(C(=O)NCCO)CCOCC2)C1 (configuration not stated) | -39.01
c1cnc(-c2nc(CN3CCn4c(nnc4C4CC4)C3)cs2)nc1 | 63.64
CC(=O)Nc1cccc(CN2CCCC2C(=O)Nc2nccs2)c1 (configuration not stated) | -4.48
COc1cccn(CC(=O)N(C)CCCOc2c(C)cccc2C)c1=O | -30.49
Cc1cc(C[S+]([O-])CC(=O)NCC(C)C)no1 (configuration not stated) | -10.66
Cc1ccc(F)cc1NC(=O)C1CCCN1C(=O)C(C)C (configuration not stated) | 15.27
CC(=O)Nc1cnc(Oc2ccccc2F)nc1 | 8.41
COc1nn(C)cc1C(=O)NCC(OC)c1ccccc1C (configuration not stated) | 24.09
O=C(NCCc1ccccc1)N1CCC(C2OCCO2)CC1 | 5.92
COCCNCc1cc2ccc(C)c(C)c2[nH]c1=O | -21.9
CNC(=O)NC(=O)CN1CCc2c(Br)ccc(F)c2C1 | -20.8

Compound | INHIBITION [%]
COc1cccc2c1OCC(NC(=O)NCCc1ccccn1)C2 (configuration not stated) | 40.59
COc1ccc(C(CC(=O)O)NC(=O)CCc2cccs2)cc1OC (configuration not stated) | 36.38
Cc1cc(C(C)(O)CNC(=O)c2ccc(Br)o2)c(C)o1 (configuration not stated) | 27.32
Cn1cc(CN2CCc3nc4sccc4c(=O)n3CC2)cn1 | 35.7
COCCNC(=O)Cn1cc(NC(=O)c2ccc(C(C)(C)C)cc2)cn1 | -38.81
COC1(CNC(=O)c2ccoc2)CCSC1 (configuration not stated) | 28.5
Cn1cccc1CN1CCC2(CCCN(C(=O)Cc3cccnc3)C2)C1 (configuration not stated) | -4.92
O=C(CCn1cccn1)NS(=O)(=O)N1CCCc2ccccc21 | -1.45
Cc1ccc(C(=O)NC2CCCCNC2=O)c(=O)[nH]1 (configuration not stated) | -4.09
OC1(CNC2CCN(Cc3ccncc3)CC2)CCc2ccccc21 (configuration not stated) | -49.57
Cn1cnc2c1CCN(Cc1cccc(C(=O)N3CCCCC3)c1)C2 | 5.91
COc1c(CNC(C)C(=O)NC2CCCC2)c(C(C)C)nn1C (configuration not stated) | 3.59
CC(C)C(C)N(C(=O)c1cc2c([nH]c1=O)CCCC2=O)C1CC1 (configuration not stated) | 72.49
O=C(c1ncoc1C1CC1)N1CCCN(CCCc2ccccc2)CC1 | 26.3
C[C@@H]1CN(C(=O)c2cccs2)C[C@]12CCN(CCN(C)C)C2=O | 6.12
O=C(Nc1ccc2c(c1)OCO2)N1CCN(CCn2cccn2)CC1 | 43.57
Cc1ccc(C(=O)N2C[C@H]3CNC[C@H]3C2)cn1 | -53.62
Cc1ccc(C(=O)N2C[C@H]3CCC[C@@]3(COCC3CCOCC3)C2)o1 | -35.36
Cc1ccc(F)cc1NC(=O)CCn1cncn1 | 5.31
Cc1ncsc1C(=O)N(C)CCc1ccncc1 | -3.38
COc1ccccc1N1CCN(C(=O)COc2c(C)occc2=O)CC1 | -24.81
CN(C)Cc1nnc(C2CCN(c3ncccc3Cl)CC2)n1C1CC1 | 84.18
COc1ccc(NC(=O)C2CCCO2)cc1OCc1cccnc1 (configuration not stated) | 61
CCn1ccnc1CN(C)Cc1nc(Cc2ccccc2F)no1 | 36.34
CN(CCCc1ccccc1)C(=O)c1cn2c(n1)CNCC2 | -12.28
O=C(CSC1CCCC1)N1CCN(c2ccc(-n3cncn3)nn2)CC1 | 15.96

Compound | INHIBITION [%]
O=C(COc1cccc(Cl)c1)N1CCOCC1c1ncon1 (configuration not stated) | -6.71
Cc1ccccc1-n1c(C)cc(C(=O)N2CCn3c(C)nnc3C2)c1C | -61.5
Cc1ccc(NC(C)(C)c2nnnn2-c2ccc(Cl)cc2)c(C)c1 | -0.62
CSc1ccc(C(=O)C2CCCN(C(=O)CCn3cncn3)C2)cc1 (configuration not stated) | 55.25
O=C(CC[C@@H]1CCCN2CCCC[C@H]12)NCCc1nc(O)cc(O)n1 | 51.77
CS(=O)(=O)Cc1ccc(CNC(=O)N2CCC(C(N)=O)C2)cc1 (configuration not stated) | 31
Cn1ccnc1CNCCNc1ncc(Cl)cc1Cl | 57.43
Cc1ncc(CNC2CCCN(Cc3noc(C4CC4)n3)C2)s1 (configuration not stated) | 18.46
Cc1ccc2oc(SCC(N)=O)nc2n1 | -30.1
CN(C1CCN(C(=O)NCCc2ccc(F)cc2F)CC1)S(C)(=O)=O | 8.56
CCCn1ncc(C2CC(=O)NCc3nc4sc(C)cn4c32)c1C (configuration not stated) | 55.36
O=C(N[C@]12CC1CN(C(=O)c1ccco1)C2)c1ccco1 (some centres not stated) | -50.87
Cc1ccc(Nc2cc(N3CCN(S(C)(=O)=O)CC3)nc(C)n2)cc1 | 51.2
COc1cccc(C(=O)NCCCN2CCc3ccccc3C2)c1OC | 51.32
CC(CCNC(=O)NCCc1ccncc1)c1ccccc1 (configuration not stated) | 54.29
Cc1cccc(CN2CCc3onc(CN(C)C)c3C2)n1 | 26.77
CS(=O)(=O)c1cccc(S(=O)(=O)NC(=O)CC2CCCCC2)c1 | -20.19
CN(C)C(CNCc1nc(-c2ccsc2)no1)c1ccco1 (configuration not stated) | 11.18
CCc1noc(C(C)Sc2nnc(C3CC3)n2CC(N)=O)n1 (configuration not stated) | 35.26
COCCC(=O)N1CCC2(COCc3cnc(-c4ccccc4)nc32)C1 (configuration not stated) | 50.32
CC(=O)N1CCCC2(CCN(c3nncs3)C2)C1 (configuration not stated) | 19.58
O=C(c1cnc(-c2cccnc2)nc1)N1CCC(c2ccncc2)CC1 | -70.5
Cc1cccc(CN2C(=O)CCC23CCN(C(=O)c2ccco2)CC3)c1 | 70.48
CC(C)Cn1cnc2ccc(NC(=O)CCCn3cccn3)cc2c1=O | 16.03
